In PubChem BioAssay:
Records with an inconclusive call do not appear. Active and inactive are the calls of the source.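 The calls were made as follows, unless noted: active = RAM network inhibition above 8.4% in each of two replicates, 3 SD over the compound average; inconclusive = above 8.4% inhibition in only one replicate; inactive = 8.4% inhibition or less in each replicate.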

Assays:
[1] = HUVEC growth inhibition – cell-based, human, primary screen (AID 575;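 active = viability at or below 30% in both replicate assays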;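 also: 100% = median of untreated cell wells with 0.1% DMSO on each plate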); details: HUVEC proliferation, CellTiter-Glo luminescence, 72 h; at 10 µM; stronger effect = lower value
[2] = H69AR cell proliferation blockers – human, duplicate replicates, primary screen (AID 580;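 active = viability at or under a set limit in both replicates, limit being median viability minus 3 SD, cut at about 48% in these data, passing the limit was not always enough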;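 also: 100% = mean luminescence of untreated wells and 0% = no signal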); details: H69AR lung tumor cells viability, ATP luminescence, 72 h; at 10 µM; stronger effect = lower value
[3] = MRP1 drug-resistance reversers in H69AR cells – cell-based, doxorubicin co-treatment, pilot screen (AID 601;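 active = viability loss from added drug above about 55%, and viability with drug at most 40%, in both replicates, limit read from the data, passing the limit was not always enough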); details: CellTiter-Glo, 72 h, at 10 µM; for differential viability (reversal): stronger effect = higher value
[4] = yeast transport mutant growth inhibition pilot in 384-well plates, post-Golgi transport modulator project (AID 636; in the data active = inhibition above about 31%); details: absorbance 615 nm, about 18 h, stronger effect = higher value
[5] = growth suppression of yeast trafficking mutant, preliminary HTS, modulators of trafficking downstream of Golgi apparatus project, 1536-format plate, OD 615 nm (AID 637; in the data active = inhibition above about 30%); details: yeast transport mutant growth, absorbance 615 nm, 18 h; stronger effect = higher value
[6] = S. cerevisiae growth inhibition in permissive medium (OD615), pilot counter-assay for S. cerevisiae lifespan shortening project, permissive growth control (AID 705;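 active = growth inhibition above 25% in both replicates, a cutoff set 3 SD above the mean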); details: OD615, 24 h, at 10 µM, stronger effect = higher value
[7] = S. cerevisiae growth inhibition in restrictive medium, OD615, pilot screen, restrictive growth control, yeast lifespan reduction project (AID 706;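 active = growth inhibition above a set limit, 3 SD over mean compound inhibition, in both replicates, cut at about 43% in these data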;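 also: modified DeaD lifespan yeast strain shifted to restrictive glucose medium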); details: OD615, 48 h, at 10 µM, stronger effect = higher value
[8] = doxorubicin toxicity protection in MRP-1 cells – H69AR cells, CellTiter-Glo, duplicate, MRP-1 activator project, pilot screen (AID 807;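 active = viability increase at or above a cutoff of the median across tested compounds plus 3 SD, cut at about 8.5% in these data, passing the limit was not always enough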;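 also: compound pretreatment 18-22 h then 72 h combined with doxorubicin; 0% = doxorubicin alone and 100% = vehicle without doxorubicin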); details: H69AR viability with doxorubicin, CellTiter-Glo luminescence; at 10 µM; stronger effect = higher value
[9] = viability of HCT116 without oncogenic beta-catenin – human colon tumor cells, pilot screen (AID 823;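 active = cell viability at or below a set limit in both duplicate runs, the limit being the all-compound median minus 4 SD, cut at about 23% in these data, passing the limit was not always enough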;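 also: 0% = wells killed by 20 µM Hyamine and 100% = untreated DMSO cell wells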); details: HCT116 beta-catenin knockout viability, CellTiter-Glo, 60 h; at 10 µM; stronger effect = lower value
[10] = viability of PTEN-null HCT116 cells – cell-based, HCT116 clonal line, CellTiter-Glo, pilot screen (AID 824;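 active = viability at or below 27.92% in each of two runs, the all-compound median minus 4 SD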;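 also: 0% = 20 µM Hyamine control and 100% = vehicle cell control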); details: HCT116 PTEN-deleted viability, 60 h, at 10 µM, stronger effect = lower value
[11] = RAM pathway blockade in budding yeast – dse1pr::URA3 reporter, 5-FOA selection, pilot screen (AID 869;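 active = inhibition over a set limit, the all-compound mean plus 3 SD, in both replicate runs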;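 also: 0% = DMSO wells with no growth and 100% = 10 µM 1-NA-PP1 with full growth; RAM network block rescues cells from 5-FOA so hits raise OD615 growth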); details: S. cerevisiae dse1pr::URA3 5-FOA growth, OD615, 2 d; at 10 µM; stronger effect = higher value; strain carries analog-sensitive mutant Cbk1 kinase
[12] = RAM signaling pathway blockade in yeast – S. cerevisiae, Pdr1DBD-CYC8 efflux-inhibited sensitized strain, primary screen (AID 1298);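 also: 0% = DMSO untreated cells without growth and 100% = 10 µM 1-NA-PP1 full growth; higher means more yeast growth rescued from 5-FOA killing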; details: S. cerevisiae cbk1-as DSE1-URA3 strain, 5-FOA growth OD615, 2 d; at 50 µM; stronger effect = higher value
[13] = H69AR cells + 2 uM doxorubicin, measured here: viability with 2 uM doxorubicin, stronger effect = lower value
[14] = H69AR cells, compound alone cytotoxicity

SMILES | viability [1] | viability [2] | differential viability (reversal) ([3]; H69AR cells + 2 uM doxorubicin) | viability [3, 13] | viability [3, 14] | inhibition [4] | inhibition [5] | growth inhibition [6] | growth inhibition [7] | viability increase [8] | viability [9] | viability [10] | inhibition [11] | RAM network inhibition [12]
COCCn1c(=O)[nH]c2cc(C(=O)N3CCN(c4ccccc4OC)CC3)ccc2c1=O | 110% (inactive) | 85.8% (inactive) | -5.65% (inactive) | 91.4% | 85.8% | -4.87% (inactive) | 0.32% (inactive) | -3.6% (inactive) | -7.11% (inactive) | -0.61% (inactive) | 104% (inactive) | 99% (inactive) | 1.2% (inactive) | 6.96% (inactive)
N#C/C(C(=O)c1ccccc1)=C1/CCCN1 | 95.8% (inactive) | 97.2% (inactive) | 5.69% (inactive) | 91.5% | 97.2% | -1.04% (inactive) | 5.08% (inactive) | -10.5% (inactive) | -8.62% (inactive) | 2.34% (inactive) | 108% (inactive) | 105% (inactive) | 1.44% (inactive) | 1.34% (inactive)
COc1cccc2cc(C(=O)Nc3cccnc3N3CCOCC3)c(=O)oc12 | 101% (inactive) | 94.3% (inactive) | 10.1% (inactive) | 84.2% | 94.3% | -4.03% (inactive) | 3.65% (inactive) | -8.22% (inactive) | -21.8% (inactive) | -3.74% (inactive) | 101% (inactive) | 98.8% (inactive) | 3.31% (inactive) | 1.45% (inactive)
COC(=O)c1cccc(NC(=O)C2COc3ccccc3O2)c1C (centres undefined) | 116% (inactive) | 100% (inactive) | 8.78% (inactive) | 91.4% | 100% | -1.71% (inactive) | -6.98% (inactive) | -14.9% (inactive) | -21.5% (inactive) | 0.68% (inactive) | 106% (inactive) | 99% (inactive) | -0.07% (inactive) | 3.78% (inactive)
COc1ccc(C)cc1NC(=O)CNC(=O)Cn1ccc2ccccc2c1=O | 112% (inactive) | 92.8% (inactive) | 6.84% (inactive) | 85.9% | 92.8% | -1.18% (inactive) | 1.59% (inactive) | -17.2% (inactive) | -3.23% (inactive) | -2.41% (inactive) | 89% (inactive) | 90.3% (inactive) | 1.96% (inactive) | 5.68% (inactive)
O=C(NCCc1cccc(Cl)c1)c1cccnc1 | 87.9% (inactive) | 103% (inactive) | 26.5% (inactive) | 76.8% | 103% | -2.21% (inactive) | 5.4% (inactive) | -1.24% (inactive) | 10.7% (inactive) | -0.51% (inactive) | 98.9% (inactive) | 98.3% (inactive) | 0.32% (inactive) | 1.21% (inactive)
Cn1ccnc1C(O)c1ccco1 (centres undefined) | 101% (inactive) | 103% (inactive) | 13.1% (inactive) | 89.5% | 103% | -5.39% (inactive) | 1.43% (inactive) | -5.51% (inactive) | -3.72% (inactive) | -0.09% (inactive) | 102% (inactive) | 103% (inactive) | 0.74% (inactive) | 3.14% (inactive)
Cc1nnc(N(Cc2ccco2)C(=O)c2cccc(C#N)c2)s1 | 84.1% (inactive) | 94.6% (inactive) | -3.37% (inactive) | 97.9% | 94.6% | -1.69% (inactive) | -6.35% (inactive) | -6.52% (inactive) | 6.42% (inactive) | -0.66% (inactive) | 103% (inactive) | 98.5% (inactive) | 1.8% (inactive) | 4.13% (inactive)
COCCn1c(=O)[nH]c2cc(C(=O)NCCCN3CCN(c4ccc(F)cc4)CC3)ccc2c1=O | 97.8% (inactive) | 100% (inactive) | 3.64% (inactive) | 96.6% | 100% | 0% (inactive) | -2.38% (inactive) | -12.8% (inactive) | -0.415% (inactive) | -0.08% (inactive) | 86.2% (inactive) | – | 0.63% (inactive) | 8.31% (inactive)
CCn1cc(C(=O)NCC2COc3ccccc3O2)c2cc(OC)c(OC)cc2c1=O (centres undefined) | 77.5% (inactive) | 79.3% (inactive) | 0.385% (inactive) | 79% | 79.3% | -6.05% (inactive) | 0.16% (inactive) | -11.4% (inactive) | -33.2% (inactive) | -4.69% (inactive) | 97.9% (inactive) | 86.7% (inactive) | 0.96% (inactive) | 3.33% (inactive)
COc1ccc(C)cc1NS(=O)(=O)c1cccc2nonc12 | – | – | – | – | – | – | – | -8.6% (inactive) | -10.6% (inactive) | -3.24% (inactive) | 95.8% (inactive) | 94.3% (inactive) | – | 4.42% (inactive)
CCCCOc1ccccc1NC(=O)CC1Nc2ccccc2NC1=O (centres undefined) | – | – | – | – | – | – | – | 6.14% (inactive) | 0.91% (inactive) | -6.18% (inactive) | – | – | – | 7.51% (inactive)
CCOC(=O)C1CCN(S(=O)(=O)C(F)(F)c2nc3ccccc3s2)CC1 | – | – | – | – | – | – | – | -10.6% (inactive) | -6.5% (inactive) | -2.27% (inactive) | 82.2% (inactive) | 87.5% (inactive) | – | 5.28% (inactive)
Cc1cc(=S)cc(C)n1CCCn1ccnc1 | – | – | – | – | – | – | – | -1.13% (inactive) | -26.5% (inactive) | -0.81% (inactive) | 103% (inactive) | 99.7% (inactive) | – | 3.26% (inactive)
Cc1ccc(C)c(N2CCN(CCCNC(=O)Cn3cc4c(n3)CCCCC4)CC2)c1 | 2.8% (active) | – | -31.3% (inactive) | 68.4% | 37.1% | -2.69% (inactive) | 4% (inactive) | -6.4% (inactive) | -0.285% (inactive) | -7.67% (inactive) | – | 19.6% (active) | 0.495% (inactive) | 4.06% (inactive)
CCn1c(=O)c2cc(C(=O)Nc3cc(C)on3)sc2c2ccccc21 | – | – | – | – | – | – | – | -16.6% (inactive) | -25.2% (inactive) | -6.36% (inactive) | 92.1% (inactive) | 71.5% (inactive) | – | 4.19% (inactive)
CCSC1=C(C#N)C(c2cccc(O)c2)CC(=O)N1 (centres undefined) | – | – | – | – | – | – | – | -2.26% (inactive) | -11% (inactive) | -1.66% (inactive) | 98.2% (inactive) | 97.1% (inactive) | – | 3.85% (inactive)
CC(C)=CC(=O)OCC(=O)NC(=O)NC(C)(C)C | 103% (inactive) | 97% (inactive) | -3.87% (inactive) | 101% | 97% | 0.52% (inactive) | -3.97% (inactive) | 1.02% (inactive) | 3.65% (inactive) | -3.01% (inactive) | 104% (inactive) | – | 2.76% (inactive) | 2.91% (inactive)
COc1ccc(C(=O)n2nc(C)cc2C)cc1Br | – | – | – | – | – | – | – | -8.38% (inactive) | -1.95% (inactive) | -0.08% (inactive) | 101% (inactive) | 99.3% (inactive) | – | -0.42% (inactive)
